Screening data as filed in PubChem.
An excerpt weighted towards active compounds, which were near 3.3% of everything screened.
Sm TGR block – qHTS Assay for the Inhibitors of Schistosoma Mansoni Peroxiredoxins | Schistosoma mansoni thioredoxin glutathione reductase (TGR), Q962Y6 | purified TGR, DTNB reduction, TNB absorbance 405 nm | Potency, µM (titrated, usually from 114 µM), usual class: inhibitors | actives 3% (n = 360,000); also: nearly all actives have a fitted effect of over 60% in size
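Kinetic colorimetric format: TGR-catalysed, NADPH-driven DTNB reduction monitored via TNB absorbance. Enzyme dispensed at 20 nM; compound exposure 15 min at room temperature before reaction start.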
AmpC detergent – qHTS Inhibitors of AmpC Beta-Lactamase (assay with detergent) | P00811 | AmpC hydrolysis of nitrocefin, absorbance 480 nm, 0.01% Triton | Potency, µM (highest dose often 114 µM), actives largely listed as inhibitors | actives 0.041% (n = 370,000) | AID 485294, 2010; also: nearly all actives have a fitted effect of over 25% in size
Target sequence (P00811 whole entry, looked up): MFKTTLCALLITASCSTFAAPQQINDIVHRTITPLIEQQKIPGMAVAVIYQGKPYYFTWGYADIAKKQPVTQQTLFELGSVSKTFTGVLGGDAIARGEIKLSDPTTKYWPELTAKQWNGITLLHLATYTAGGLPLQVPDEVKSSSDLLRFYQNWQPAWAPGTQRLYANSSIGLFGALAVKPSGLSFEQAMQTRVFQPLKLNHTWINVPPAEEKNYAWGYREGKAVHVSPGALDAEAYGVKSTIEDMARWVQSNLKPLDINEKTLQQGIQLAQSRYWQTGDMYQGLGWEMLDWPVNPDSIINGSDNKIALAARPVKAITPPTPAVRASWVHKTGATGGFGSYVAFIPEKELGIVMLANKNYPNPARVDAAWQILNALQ
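AmpC (5.3 nM in the dispensed reagent) in 20 mM phosphate pH 7.0 with 0.01% (detergent screen) or 0.0001% Triton X-100 was preincubated with compounds for 15 min at room temperature. Nitrocefin was then added from an 800 uM solution, and hydrolysis was followed at 480 nm.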
AmpC no deterg – qHTS Inhibitors of AmpC Beta-Lactamase (assay without detergent); P00811; AmpC nitrocefin hydrolysis, absorbance 480 nm, 0.0001% Triton; Potency, µM (highest dose often 57.1 µM), most hits filed as inhibitors; actives 0.52% (n = 330,000); AID 485341, 2010; also: nearly all actives have a fitted effect of over 20% in size
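AmpC (5.3 nM in the dispensed reagent) in 20 mM phosphate pH 7.0 with 0.01% (detergent screen) or 0.0001% Triton X-100 was preincubated with compounds for 15 min at room temperature. Nitrocefin was then added from an 800 uM solution, and hydrolysis was followed at 480 nm.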
A number is an active result; - = inactive; ? = inconclusive; . = no result given; [ ] = remark or other dose. Calls follow the shape of the dose curve; as a rule, active = well fitted curve in the direction sought with a large enough effect; inconclusive = small, poorly fitted or top-dose-only effect, or another doubt; inactive = no such curve, though single readings can be large; an effect the other way counts as inactive or inconclusive.

SMILES	Sm TGR block	AmpC detergent	AmpC no deterg
COC(=O)C1=C(C)NC(=O)/C1=C\c1cc(C)n(-c2ccc(F)cc2)c1C	.	-	-
CCn1c([N+](=O)[O-])nc2c1c(=O)[nH]c(=O)n2C	25.1µM	-	-
Cc1cc(NC(=O)c2noc3c2CCc2ccccc2-3)n(-c2ccccc2)n1	-	-	1µM
Cc1ccccc1CNC(=O)CCC(=O)N1CCSc2ccccc21	-	-	.
O=C(COC(=O)C1CC2C=CC1C2)NCc1ccc(F)cc1 (configuration not stated)	-	-	-
OCCC1CN(Cc2ccc3cc(Cl)ccc3n2)CCN1Cc1ccsc1 (configuration not stated)	35µM	-	-
Cc1ccc(C)c(NC(=O)CN2C(=O)c3cccnc3Oc3ccc(C)cc32)c1	-	-	.
CCN(c1cccc(C)c1)C1C(=O)c2ccccc2N1C(C)=O (configuration not stated)	22µM	-	-
C=CCOC(=O)C1=C(C)NC(C)=C(C(=O)OCC=C)C1c1ccc(O)cc1	-	-	-
CC(C)c1ccc(NC(=O)C2Cc3ccccc3N2C(=O)c2ccccc2)cc1 (configuration not stated)	-	-	.
CC(C)=NNc1nc2c(c(=O)[nH]c(=O)n2C)n1CCc1ccccc1	-	-	-
COc1ccc2[nH]c3c(c2c1)CCN=C3C	-	?	-
COc1cc(Cl)c(C)cc1NC(=O)Cn1ncc2c3ccccc3n(Cc3ccccc3)c2c1=O	-	-	.
COC(=O)CSc1nc2nc(C)cc(C)n2n1	-	-	.
CCOC(=O)N1CCC(NC(=O)CS(=O)(=O)Cc2nc(-c3cccc(Cl)c3)oc2C)CC1	35µM	-	-
Cc1cccc(N2C(=O)CC(N3CCN(c4ccccc4)CC3)C2=O)c1 (configuration not stated)	-	-	-
CCCCCCCCSc1nnc(/N=C/N(C)C)s1	-	-	-
COC(=O)C1=C(C)NC(=O)/C1=C\c1ccco1	25µM	-	-
FC(F)(F)c1nc2ccccc2n2c(-c3ccc(Cl)cc3)nnc12	-	?	-
CCOC(=O)N1CCc2c(sc(NCc3ccc(N(CC)CC)cc3)c2C(=O)Nc2cc(OC)ccc2OC)C1	-	-	.
CCOc1ccc(CCNC(=O)CCCc2nnc3n(C)c(=O)c4sccc4n23)cc1OCC	-	-	.
COc1cc2c(cc1NC(=O)CSc1ccccc1)oc1ccccc12	-	-	-
COc1ccccc1NCC(=O)N/N=C/c1c(O)ccc2ccccc12	-	-	-
C=CCOC(=O)C1=C(C)NC(C)=C(C(=O)OCC=C)C1c1cn(-c2ccccc2)nc1-c1ccco1	-	?	16µM
COc1cccc(CNC(=O)CN2C(=O)N(c3cc(C)ccc3C)S(=O)(=O)c3ccccc32)c1OC	-	-	.
SMILES	Sm TGR block	AmpC detergent	AmpC no deterg
CCCc1[nH]nc2c1C(c1cc(OC)ccc1F)C(C#N)=C(N)O2 (configuration not stated)	?	-	-
CC1(C)CC(=O)C(C=NCCN2CCN(C(=O)c3ccc(Br)cc3)CC2)=C(O)C1	28.2µM	-	-
O=C(C1=C[C@H](c2csc3ccccc23)C[C@H](OCCCCO)O1)N1CCOCC1	?	-	-
Cc1nc2c3ccccc3nc(NNC(=O)CCC(=O)N3CCN(c4cc(Cl)ccc4C)CC3)n2n1	-	-	.
CCOC(=O)NC(=O)CSc1ccccn1	-	-	-
COCCn1c(C)cc(O)c(C(c2ccccc2OC)N2CCN(c3ccccc3)CC2)c1=O (configuration not stated)	3.5µM	-	.
Cc1ccc2c(=O)cc(C(=O)NCc3ccccc3)oc2c1	-	-	.
CC(=O)Nc1sc2c(c1C(c1cccs1)N1CCOCC1)CCCC2 (configuration not stated)	22µM	-	-
CC(=O)N1CCc2cc(C(=O)CN3CCCN(Cc4ccc(F)cc4)C3)ccc21	45µM	-	-
COc1ccc2c(=O)c3c(=O)n(Cc4ccco4)c(-c4ccco4)nc3oc2c1	40µM	-	-
CC(=O)Nc1ccc(CN2CCN(CC=C(C)C)C(CCO)C2)cc1 (configuration not stated)	-	-	-
O=C(CC1Sc2ncnn2C1=O)Nc1ccc(Cl)cc1 (configuration not stated)	5.62µM	-	-
Cc1cccc(C(=O)N2CCc3cc(CNC(=O)c4cc5ccccc5[nH]4)ccc32)c1	-	-	.
CC1Cc2ccccc2N1Cc1cc(=O)n2ccsc2n1 (configuration not stated)	22.4µM	-	-
COc1ccc(CN2CCN(Cc3ccc4cc(F)ccc4n3)CC2CCO)c(C)c1C (configuration not stated)	22µM	-	-
CCCC(=O)Nc1nnc2n1CCS2	-	-	.
O=C(CCl)N1CCN2C(=O)c3ccccc3C12c1ccc(Cl)cc1 (configuration not stated)	2.5µM	-	-
Cc1cc(=O)[nH]c2nnc(SCc3ccc(Cl)cc3Cl)n12	-	-	.
Cc1ccc(-c2cn3cccnc3n2)cc1NC(=O)Cc1ccccc1	?	-	.
Cn1c(SCC(=O)N2CCOCC2)ncc(C(=O)Nc2ccc(F)cc2)c1=O	-	-	.
Cc1nc2sc(C(c3ccco3)N3CCC(C)CC3)c(O)n2n1 (configuration not stated)	45µM	-	-
Cc1c(C(=O)Nc2cccc(F)c2)oc2c1-c1nn(Cc3c(F)cccc3Cl)cc1CC2	-	-	.
COCCn1c(C)cc(O)c(C(c2ccccc2F)N2CCN(c3ccccc3)CC2)c1=O (configuration not stated)	4.5µM	-	.
CCOC(=O)c1cnn2c(C(F)(F)F)cc(-c3ccc(Br)cc3)nc12	40µM	-	.
COc1ccc(S(=O)(=O)N2CCCN(CC(=O)Nc3ccc(OC)c(Cl)c3)CC2)cc1	32µM	-	-
SMILES	Sm TGR block	AmpC detergent	AmpC no deterg
COC(=O)C1=C(C)N(C)C(=O)/C1=C\c1ccco1	-	-	-
CCOC(=O)N1CCC2(CC1)OC(=O)C(C)=C2C(=O)NCc1cccc(F)c1	-	-	.
COC(=O)c1cccc(Nc2nn3c(=O)c4cc5c(cc4nc3s2)OCO5)c1	-	-	.
COCCn1c(-c2ccc(OC)cc2)nc2oc3cc(OC)ccc3c(=O)c2c1=O	-	-	-
COC(=O)C1=C(C)N(c2ccc(C)c(C)c2)/C(=C/c2ccco2)C1=O	35µM	-	-
Cc1ccc(-c2nn(-c3cccc(F)c3)cc2CN(Cc2nccn2C)C(C)C)o1	20µM	-	-
CCS(=O)(=O)Nc1cccc(C2=NN(C(=O)c3ccco3)C(c3ccco3)C2)c1 (configuration not stated)	50µM	-	-
CC(NC(=O)Nc1ccc([N+](=O)[O-])cc1)C(c1ccccc1)N1CCOCC1 (configuration not stated)	28µM	-	-[11.4 µM]
CCc1c(CN2CCN(c3ccccc3F)CC2)csc1C	-	-	.
COC(=O)Cc1ccc(NC(=S)NC2CC2)cc1	45µM	-	-
CC1Cc2cc(S(=O)(=O)NCc3ccc(N(C)C)cc3)ccc2N1C(=O)C1CCC1 (configuration not stated)	-	-	.
COC(=O)c1ccc(NC(=S)NC2CC(C)(C)NC(C)(C)C2)cc1	-	-	-
Cc1cccn2c(=O)c3cc(C#N)c(=O)n(-c4nnc(SCc5ccccc5F)s4)c3nc12	-	-	.
O=C(NC1CCCC1)c1ccc2c(c1)N(Cc1ccc(C(F)(F)F)cc1)C(=O)c1ccccc1S2	-	-	.
COc1ccc(NC(=O)CSc2nc(-c3ccco3)nc3cc(=O)[nH]n23)cc1Cl	?	-	-
